Screening data (PubChem BioAssay)
Most compounds without a hit are left out; they make up all but 9.9% or so of the library.
KB-3-1 tox: kills parental KB-3-1 adenocarcinoma cells; KB-3-1 viability, CellTiter-Glo ATP luminescence, 72 h; Potency, µM (titrated, usually from 46.1 µM), most hits filed as cytotoxic; actives 1.4% (n = 400,000); also: potency is read from the fitted curve at half-maximal effect; % is scaled to controls: 0 for no effect and ±100 for the full control effect; nearly all actives have a fitted effect of over 60% in size
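Cells are dispensed, compounds pinned in, plates held at 37 °C for 72 h, then CellTiter-Glo is added and luminescence read after 10 minutes. Cell line: parental KB-3-1 in phenol-red-free DMEM, 10% FBS.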
MCF10A rerep: inducers of DNA re-replication in MCF 10A breast cells; MCF 10A DNA re-replication, Hoechst nuclear intensity, 48 h; Potency, µM (titrated, usually from 46.1 µM), for the others: top-dose activity, positive = re-replication, actives largely listed as activators; actives 2.9% (n = 350,000); AID 624296; also: potency is read from the fitted curve at half-maximal effect; % of control where 0% means no effect; nearly all actives have a fitted effect of over 50% in size
KB-V1 cytotox: kills drug-selected multidrug resistant KB-V1 cells; Potency, µM (highest dose often 46.1 µM), actives largely listed as cytotoxic; KB-V1 MDR cells viability, CellTiter-Glo, 72 h; AID 1347076; actives 3.4% (n = 400,000); also: potency is read from the fitted curve at half-maximal effect; % is scaled to controls: 0 for no effect and ±100 for the full control effect; nearly all actives have a fitted effect of over 60% in size
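KB-V1 MDR subline cells in DMEM (phenol-red free, 10% FBS) exposed to compounds in qHTS concentration series for 72 h at 37 degrees C. Viability read by CellTiter-Glo luminescence; concentration-effect curves fitted after normalization and correction.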
IL-1B inflam inh: inflammasome signaling inhibition, IL-1 beta readout; THP-1 LPS/ATP IL-1B secretion, AlphaLISA, 16 h; stronger effect = lower value; activity change, % at 57.5 µM; actives 4.7% (n = 360,000); in the data active = activity change below about -50%; inconclusive = mostly about -30% to -49%; also: % is scaled to controls: 0 for no effect and ±100 for the full control effect
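THP-1 cells pretreated 1 hr with compounds (up to 57.5 uM final), then stimulated with LPS (250 ng/mL final) plus ATP (1.25 mM final); secreted IL-1B measured by AlphaLISA after 16 hr, decreased signal indicating inhibition.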
SW480 rereplic: DNA re-replication induction in SW480 cells. SW480 DNA re-replication, Hoechst DNA content imaging, 48 h. Potency, µM (series often up to 46.1 µM), without a hit: at the top dose re-replication activation, most hits filed as activators. actives 1.8% (n = 340,000). AID 624297; also: potency is read from the fitted curve at half-maximal effect; % of control where 0% means no effect; nearly all actives have a fitted effect of over 55% in size
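SW480 cells exposed to compounds for 48 hr at 37 C, 5% CO2, then Hoechst-stained 40 min. Nuclear DNA content imaged by fluorescence scanning (405 nm excitation, 500-530 nm emission); re-replication scored as increased high-intensity nuclei.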
* marks the source's active call; other numbers are inactive results; i = inactive; ? = inconclusive; . = not tested or not shown; [ ] = another dose, or the depositor's remark. Unless noted, calls follow the shape of the dose curve; as a rule, active = well fitted curve in the direction sought with a large enough effect; inconclusive = small, poorly fitted or top-dose-only effect, or another doubt; inactive = no such curve, though single readings can be large; an effect the other way counts as inactive or inconclusive.

SMILES | KB-3-1 tox | MCF10A rerep | KB-V1 cytotox | IL-1B inflam inh | SW480 rereplic
Cc1ccc(/C=C/C(=O)NCCc2cccc(Cl)c2)o1 | i | ? | i | -65* | ?
CC1CCCCC1NC(=S)Nc1ccc(SC(F)F)cc1 (stereo not drawn) | ? | ? | ? | -80* | -2%
COc1cc(/C=N/NC(=O)c2cccc([N+](=O)[O-])c2)ccc1O | i | 3% | i | 10 | -5%
COC(=O)[C@H](Cc1c[nH]c2ccccc12)NC(=O)NCc1ccc(OC)cc1 | i | -1% | i | 25 | -5%
Cc1c(C(=O)N(CCO)Cc2ccccc2)oc2c(F)cccc12 | i | 0.73µM* | i | 15 | -66%
O=C(NCc1ccco1)/C(=C/C=C\c1ccccc1)NC(=O)c1ccc(Br)o1 | ? | ? | 4.1µM* | -8 | ?
COc1cccc(CNC(=O)c2ccc(CS(=O)Cc3ccccc3Cl)o2)c1 (stereo not drawn) | i | . | ? | -12 | .
O=C(NCc1ccccc1)c1[nH]c(C(F)(F)F)nc1-c1ccccc1 | i | . | i | 6 | .
O=C(OCc1ccccc1)N(CCCCN(CCCNCc1ccccc1)C(=O)OCc1ccccc1)CCCNCc1ccccc1 | 16µM* | 5.8µM* | ? | -17 | ?
COCCNC(=O)Cn1cc(/C=N/NC(=O)c2ccc(Oc3ccc(O)cc3)cc2)c2ccccc21 | i | 6% | i | -70* | -89%
COc1ccc(CNC(=O)c2cnc(N3CCOCC3)c3ccccc23)cc1 | i | . | i | . | .
O=C(Cn1c2[n+](c3ccc(C(F)(F)F)cc31)CCCCC2)Nc1ccc(Br)cc1 | i | 3% | i | 0 | -5%
CC(=O)[C@H]1CC[C@H]2[C@@H]3C=CC4=CC(=O)CC[C@@]4(C)[C@H]3CC[C@]12C | . | -5%[20.6 µM] | . | . | 0%[20.6 µM]
CCOc1ccc(S(=O)(=O)N2CCCCC2)cc1NC(=O)Cc1ccsc1 | i | 3% | 12µM* | 15 | -4%
COc1ccc(CCNC(=O)c2ccc(CS(=O)(=O)c3ccc(Cl)cc3)o2)cc1OC | i | 28% | 2.6µM* | ? | ?
CC[C@@H](C(=O)[C@@H](C)[C@@H](O)[C@H](C)CCc1ccc(C)c(O)c1C(=O)O)[C@H]1O[C@](CC)([C@H]2CC[C@](O)(CC)[C@H](C)O2)C[C@@H]1C | ? | ? | ? | -92* | ?
C=C(c1ccc(O)cc1)c1ccc(O)cc1 | i | ? | i | -59* | 0%
CCCCn1c(=O)nc2n(-c3ccccc3)c3ccccc3cc-2c1=O | ? | -8% | 10µM* | -10 | -7%
O=C(c1ccco1)N1CCCN(Cc2cn[nH]c2-c2ccc(-c3ccccc3)cc2)CC1 | i | ? | ? | -82* | -5%
Cc1nn(-c2ccccc2)c(N)c1N=Nc1cccnc1 | i | -1% | i | 0 | -3%
CCCS(=O)(=O)c1nc(S(=O)(=O)c2ccc(C)cc2)c(N2CCOCC2)s1 | . | -5% | . | -74* | ?
O=C(NCC1CCCO1)c1cc(-c2ccccc2)on1 (stereo not drawn) | i | -14% | 21µM* | -80* | -6%
O=C(COc1cc(F)ccc1[N+](=O)[O-])Nc1cccc(S(=O)(=O)NC2=NCCC2)c1 | i | 8% | ? | -2 | -15%
CCOc1ccc(NC(=O)CN(C)C(=O)c2cccc3ccccc23)cc1OCC | ? | 2% | ? | -2 | -4%
O=C(NCC1CCCO1)c1cc2ccccc2cc1O (stereo not drawn) | i | 1% | i | 5 | -1%
SMILES | KB-3-1 tox | MCF10A rerep | KB-V1 cytotox | IL-1B inflam inh | SW480 rereplic
CN(C)CCCn1c(N)c(S(=O)(=O)c2ccccc2)c2nc3ccccc3nc21 | i | 23µM* | i | -27 | ?
Cc1ccc(C)c(OCc2cc(C(=O)NC3CCOC(C)(C)C3)no2)c1 (stereo not drawn) | i | 2% | i | 0 | -1%
CCN(CC)CCN(C(=O)CCS(=O)(=O)c1ccccc1)c1nc2cc(OC)c(OC)cc2s1 | i | 6% | i | 8 | -1%
COc1ccc2nc(C)cc(N3CCOCC3)c2c1 | i | 1% | i | 13 | -3%
COc1cc(CNC(=O)c2ccc3oc(C(C)C)nc3c2)cc(OC)c1 | i | -2% | i | -9 | -27%
CC(=O)c1ccc(NC(=O)CN2C(=O)/C(=C/C(C)=C/c3ccccc3)SC2=S)cc1 | i | -8% | i | 5 | ?
O=C(Nc1cccc(Cl)c1)N1CCN2C(=O)c3ccccc3C12c1ccccc1 (stereo not drawn) | ? | ? | i | -58* | ?
O=c1n(Cc2ccccc2)c(O)c2n1Cc1ccccc1N=C2c1ccccc1 | i | . | i | -3 | .
COc1ccc(NC(=O)C(c2ccccn2)N(C(C)=O)c2ccc(C)cc2)cc1 (stereo not drawn) | i | 2% | 18µM* | 17 | -160%
COC(=O)c1sccc1N/N=C/c1cccc(OC)c1O | i | ? | ? | -12 | -2%
CN(C)c1ccc(C2C=C(c3ccc(Cl)cc3OC(F)F)Nc3ncnn32)cc1 (stereo not drawn) | i | 4.1µM* | 12µM* | 14 | 23µM*
COc1cccc(N2CCN(C(=O)CCn3nc(C)c(S(=O)(=O)N4CCCC4)c3C)CC2)c1 | i | . | i | . | .
Cn1c(SCC(=O)N(C2CCCCC2)C2CCCCC2)nnc1-c1cccs1 | ? | 13µM* | i | -5 | ?
CCn1c(SCC(=O)N(C)C)nc2cc(S(=O)(=O)N3CCCCC3)ccc21 | i | -3% | 21µM* | -22 | -3%
COc1ccc(C(CNC(=O)C(CC(C)C)NS(=O)(=O)c2ccc(C)cc2)N2CCOCC2)cc1 (stereo not drawn) | i | 5% | i | -14 | -1%
C[C@@H]1CN([C@H](C)CO)C(=O)CCCn2nncc2CO[C@H]1CN(C)S(=O)(=O)c1ccccc1F | i | . | i | -19 | .
O=C(O)COCC(=O)N1CCN(c2cc(C(F)(F)F)nc3ccccc23)CC1 | i | 5% | i | -8 | -20%
COc1ccc2cc(S(=O)(=O)NCc3cccnc3)ccc2c1 | i | 10% | i | 14 | -3%
Cc1nn(CC(=O)Nc2nnc(C(C)C)s2)c(=O)c2ccccc12 | i | 0% | i | 0 | -17%
Cc1cc(C)nc(SCC(=O)Nc2ncc(Cc3cccc(Cl)c3)s2)n1 | i | ? | 4.6µM* | 1 | 1%
